Sampled rows, rich in hits. Any-hit rate of the full collection: about 3.3%.
AmpC detergent: inhibitors of E. coli AmpC beta-lactamase with detergent. P00811. AID 485294. Potency, µM (highest dose often 114 µM), hits mostly inhibitors. AmpC hydrolysis of nitrocefin, absorbance 480 nm, 0.01% Triton. 0.041% of 370,000 active; note: nearly all actives have a fitted effect of over 25% in size
Target sequence (P00811 whole entry, looked up): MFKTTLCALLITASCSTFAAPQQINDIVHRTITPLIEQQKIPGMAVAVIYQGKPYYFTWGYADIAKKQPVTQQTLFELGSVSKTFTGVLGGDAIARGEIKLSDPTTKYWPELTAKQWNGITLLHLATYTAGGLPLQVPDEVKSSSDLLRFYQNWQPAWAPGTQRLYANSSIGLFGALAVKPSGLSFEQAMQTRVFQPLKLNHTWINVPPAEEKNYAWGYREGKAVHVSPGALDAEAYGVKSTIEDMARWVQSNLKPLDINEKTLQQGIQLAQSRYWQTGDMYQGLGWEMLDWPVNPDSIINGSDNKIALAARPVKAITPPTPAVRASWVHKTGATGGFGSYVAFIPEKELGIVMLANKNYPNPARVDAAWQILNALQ
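20 mM phosphate pH 7.0 + 0.01% (detergent screen) or 0.0001% Triton X-100; 5.3 nM AmpC reagent; cpd preinc 15 min RT; nitrocefin (800 uM stock) to start; A480 q20 s × 4 min; Activity was normalised to no-enzyme and no-compound control wells.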
AmpC inh no detg: AmpC beta-lactamase inhibition without detergent | Potency, µM (series often up to 57.1 µM), hits mostly inhibitors | AmpC nitrocefin hydrolysis, absorbance 480 nm, 0.0001% Triton | 0.52% of 330,000 active | P00811; note: nearly all actives have a fitted effect of over 20% in size
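AmpC (5.3 nM in the dispensed reagent) in 20 mM phosphate pH 7.0 with 0.01% (detergent screen) or 0.0001% Triton X-100 was preincubated with compounds for 15 min at room temperature. Nitrocefin was then added from an 800 uM solution, and hydrolysis was followed at 480 nm.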
Sm TGR inh: blocks Schistosoma mansoni thioredoxin glutathione reductase. AID 485364. 3% of 360,000 active. purified TGR, DTNB reduction, TNB absorbance 405 nm. Potency, µM (series often up to 114 µM), most hits filed as inhibitors. Q962Y6; note: nearly all actives have a fitted effect of over 60% in size
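TGR 20 nM + NADPH 100 uM (dispensed conc.), cpd preinc 15 min RT; start with NADPH (500 uM addition) then DTNB (15 mM addition). Kinetic TNB absorbance, 405 nm filter. Four-parameter Hill fit across titration.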
A number is an active result; n = inactive; u = inconclusive; x = not tested or not shown; [ ] = remark or other dose. Calls come from the whole dose curve; as a rule, active = well fitted curve in the direction sought with a large enough effect; inconclusive = small, poorly fitted or top-dose-only effect, or another doubt; inactive = no such curve, though single readings can be large; an effect the other way counts as inactive or inconclusive.

SMILES	AmpC detergent	AmpC inh no detg	Sm TGR inh
Cc1coc2c1C(=O)C(=O)c1c-2ccc2c(C)cccc12	n	n	8.9µM
Cc1ccc(-c2csc3nc[nH]c(=S)c23)cc1	n	n	n
CC(C)n1nnnc1SCC(=O)Nc1cccc(F)c1	n	n	n
CNC(=O)COC(=O)c1ccc(NC(=O)CC#N)cc1	n	n	n
CCOC(=O)CN1C(C(=O)c2ccccc2)=C(OC(=O)c2ccccc2)c2ccccc2S1(=O)=O	n	x	n
CSc1ccc(C(=O)N2CCC(CCC(=O)NC3CC3)CC2)cc1	n	n	n
CCOc1cc(N2CCOCC2)c(OCC)cc1NC(=O)CN1C(=O)NC2(CCCCC2C)C1=O (configuration not stated)	u	n	n
COc1ccccc1NC(=O)COc1ccc(Br)cc1CNC1CCCC1	n	n	n
Nn1c(SCC(=O)Nc2ccc(N3CCOCC3)cc2)nnc1-c1cccc(F)c1	n	n	n
CCOC(=O)CNC(=O)CSc1nnc(-c2ccco2)n1Cc1ccco1	n	n	25µM
CC1(C(=O)Nc2ccc3c(c2)OCO3)CC1(Cl)Cl (configuration not stated)	n	n	n
COc1ccc(Cl)cc1NS(=O)(=O)c1cccc(C(=O)NCC(c2ccco2)N(C)C)c1 (configuration not stated)	n	n	13µM
CCOC(=O)C1CCN(C(c2ccc(OCC)cc2)c2c(O)cc(C)n(CCOC)c2=O)CC1 (configuration not stated)	n	x	10µM
CC(C)(C)OC(=O)N1CCN(C(=O)c2[nH]cnc2C(=O)Nc2ccc(Cl)cc2)CC1	x	n	x
CCc1ccc(N2C(=O)NC(=O)/C(=C\c3cccn3CCOc3ccc(C(C)C)cc3)C2=O)cc1	n	n	u
COc1cccc(NC(=O)C2CC2)c1	n	n	n
O=C(NC1CC1)c1cc(=S)[nH]c2ccccc12	x	n	x
COc1ccc(NC2=C(c3ccccc3)C(=O)c3ccccc32)cc1Cl	n	x	n
CC[C@@]1(c2ccccc2C)C(=O)N(C(=O)OC)N1C(=O)OC	n	n	6.31µM
COC(=O)CCCC1=CC2=C(c3ccccc3)C(=O)C(C)(OC(=O)C3CCCC3)C(=O)C2=CN1CCc1ccccn1 (configuration not stated)	n	n	28µM
O=C(NCC(c1ccccc1Cl)N1CCCC1)C1CCN(C(=O)Nc2ccccc2)CC1 (configuration not stated)	n	n	n
COc1ccc(OC)c(N2C(=O)CC(=O)NC2=O)c1	n	n	n
COc1cc(/C=C/C(=O)OCN2C(=O)c3ccccc3C2=O)ccc1OC(F)F	n	n	n
O=C(/C=C/c1ccccc1)Nc1ccc2c(c1)OCCO2	n	n	n
CC(C)OC(=O)CN1C(=O)S/C(=C/c2ccc(N3CCCCC3)o2)C1=O	n	n	6.3µM
SMILES	AmpC detergent	AmpC inh no detg	Sm TGR inh
Cc1ccc(NC(=O)CCn2c(=O)c3cccn3c3ccccc32)c(Cl)c1	n	x	n
CN1CCN(C(=O)c2cc(COc3c(F)cccc3F)on2)CC1c1ccccc1 (configuration not stated)	n	n	4µM
COc1ccc(CCNC(=O)CS(=O)Cc2nc(-c3ccccc3F)oc2C)cc1OC (configuration not stated)	u	n	u
CCC(Cc1ccccc1)NC(=O)CCS(=O)(=O)c1cc2c(cc1Cl)NC(=O)CO2 (configuration not stated)	n	x	n
CCc1ccc(N2C(=O)NC(=O)/C(=C/c3ccsc3)C2=O)cc1	n	n	n
COc1ccc(/C=C/C(=O)OCC(=O)Nc2cc(S(=O)(=O)N(C)C)ccc2Cl)cc1	n	n	n
O=C(NCCN1CCCC1)C1CCC(=O)N(CCCN2CCOCC2)C1 (configuration not stated)	n	n	n
CN1CCN(c2ccc(S(=O)(=O)N3CCCCC3)cc2N)CC1	n	n	n
O=C(NCC(c1ccco1)N1CCCC1)c1cn(-c2ccccc2)nc1-c1ccc(F)cc1 (configuration not stated)	n	n	n
Clc1nc(CN2CCCCC2)nc2sc3c(c12)CCC3	n	n[2.29 µM]	22.4µM
CCN(c1ccccc1)S(=O)(=O)c1cc(NC(=O)Nc2ccccc2C#N)ccc1Cl	u	8.9µM	n
Cc1cccc(NC(=O)c2cc3c(n(-c4ccccc4)c2=O)CCCC3=O)n1	n	n	32µM
O=C(c1cc(-c2ccc(Cl)cc2)nc2ccccc12)N1CCOCC1	n	n	n
Cc1cc(C(C)C)n2c(nc3ccccc32)c1C#N	n	n	n
Cc1ccc(NC(=O)COC(=O)C2=NNC(=O)CC2)c(Br)c1	x	n	x
CN(C(=O)C1CCCN(c2ncnc3c2nc2n3CCCCC2)C1)c1cccc(Cl)c1 (configuration not stated)	n	n	n
Cc1cccc(-c2noc(-c3cccnc3NCc3ccccc3Cl)n2)c1	n	x	n
CC(=O)c1c(NC(=O)c2ccccc2)[nH]c(-c2ccccc2)nc1=S	u	22.4µM	n
Cc1cc(C)nc(SCC(=O)Nc2ncc(Cc3cccc(Cl)c3)s2)n1	n	2.8µM	n
Cc1ccc(-c2onc3ccc(C4(C)OCCO4)cc23)cc1	n	n	n
O=S(=O)(CCN1C=CC(C(F)(F)F)=NCC1)c1ccc(F)cc1	n	n	n
CCCN(C(=O)c1nc2nc(C)cc(C)n2n1)c1c(N)n(Cc2ccccc2)c(=O)[nH]c1=O	n	n	n
CCC(=O)Nc1ccc(SC#N)cc1C	u	n	n
COc1ccc(NC(=O)CCc2nc3cccnc3n2-c2ccccc2)c(OC)c1	n	x	n
O=C(NCCc1ccccc1)C1CCN(S(=O)(=O)N2CCC3(CC2)OCCO3)CC1	n	0.562µM	n
SMILES	AmpC detergent	AmpC inh no detg	Sm TGR inh
CCOC(=O)[C@@H]1[C@H]2COc3cc(OC)ccc3[C@@H]2N2C(=O)N(c3cccc(F)c3)C(=O)[C@@]12C	u	n	n
CCC(=O)OC1(C)C(=O)C=C2C=C(c3ccsc3)OC=C2C1=O (configuration not stated)	n	n	32µM
Cc1ccc(-c2nc(CS(=O)(=O)CC(=O)N3CCc4ccccc4C3)c(C)o2)cc1	u	39.8µM	25.1µM
Cc1ccc(/C=C2\NC(=S)NC2=O)cc1[N+](=O)[O-]	n	n	n
CCCN1CCN(CCCNC(=O)C(CC)n2nc(C)n3c(cc4occc43)c2=O)CC1 (configuration not stated)	n	n	n
O=[N+]([O-])c1nn(-c2ccc3c(c2)OCCO3)n(O)c1=NC1CCCC1	n	n	n
O=C(Cc1ccccc1F)Nc1ccc(S(=O)(=O)N2CCCC2)cc1	x	n	x
CCOC(=O)C1CCCN(S(=O)(=O)c2ccc(S(=O)(=O)N3CCCC3)cc2)C1 (configuration not stated)	n	n	n
COc1cccc(CNCC(=O)NC(=O)NC2CCCC2)c1	x	n	x
CSc1ncc(CN2CCN(C(C)C)C(CCO)C2)cn1 (configuration not stated)	n	n	n
COc1ccccc1CNC(=O)CNC(=O)c1sc2ccccc2c1Cl	n	n	n
O=C(NC(=S)Nc1cccc([N+](=O)[O-])c1)C1CCCCC1	n	n	n
COc1ccc(CNC(=O)CCNS(=O)(=O)c2ccc3c(c2)CCCC(=O)N3)cc1	n	x	n
COc1ccc(NS(=O)(=O)c2ccc(C)c(C(=O)NCCCN3CCCC3=O)c2)cc1	u	n	n
O=C(NC1CCCC1)C(c1cccs1)N(Cc1ccco1)C(=O)c1csnn1 (configuration not stated)	n	n	35µM
Cc1ccc2sc(C)[n+](CCO)c2c1	n	n	25.1µM
CC(C)c1ccccc1NC(=O)COC(=O)c1cccnc1	n	n	n
CCCNC(=O)c1ccccc1NC(=O)C1=CSCCO1	n	n	n
CN1C(=O)/C(=C/c2ccc(N3CCCCCC3)o2)C(=O)NC1=S	n	n	40µM
Oc1ccc(COCc2ccccc2)c2cccnc12	n	n	35.5µM
CC1S/C(=N/N=C/c2ccco2)N(Cc2ccccc2)C1=O (configuration not stated)	n	n	35µM
Cc1cc(C(F)F)nn1CC(=O)NCc1ccco1	u	n	n
COc1cc(CNc2ccc(O)cc2)cc(Br)c1OCc1ccccc1F	n	n	n

Screening data deposited in PubChem by National Center for Advancing Translational Sciences (NCATS).
